# In the library only some 4.7% were active in any assay of this set; here they are far more common.
# ATXN2 expr inh: ATXN2 expression inhibition | 360,000 compounds, 0.72% hits | HEK-293 ATXN2-luciferase reporter, luminescence, 24 h | Potency, µM (doses to about 57 µM), hits mostly inhibitors; note: nearly all actives have a fitted effect of over 55% in size
#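 qHTS (up to 57 uM final) was run with 24 h compound exposure of reporter cells at 37 °C. Each well was multiplexed: SteadyGlo luminescence measured ATXN2-luciferase expression after a fluorogenic Gly-Phe-AFC viability readout (25 uM final).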
# HepG2 tox: kills HepG2 cells in TGF-b inhibitor counter-screen | HepG2 CAGA-GFP viability, ATP luminescence, 18 h | Potency, µM (series often up to 46.1 µM), most hits filed as cytotoxic | 410,000 compounds, 0.76% hits
#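 HepG2 CAGA-GFP cells (1000/well, DMEM with 1% FBS) received compound, then TGF-beta at 500 pg/mL final, and were incubated 18 hours at 37 degrees C. Viability was read by CellTiter-Glo luminescence. Media-only wells were set as complete cell-killing and DMSO as no toxicity.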
# TGFb inhibitor: TGF-b pathway inhibition | HepG2 CAGA-GFP TGF-b/SMAD3 reporter, GFP fluorescence, 18 h; TGF-beta stimulated, 500 pg/mL final | AID 588855 | Potency, µM (series often up to 46.1 µM), actives largely listed as inhibitors | 410,000 compounds, 1.2% hits; note: nearly all actives have a fitted effect of over 65% in size
#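 TGF-beta reporter screen: HEPG2 CAGA-GFP, 1% FBS, 500 pg/mL TGF-beta final, 18 h; per-cell GFP summed per well; curves fitted and categorized by class.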
# D3 antag: blocks the human D3 dopamine receptor. D3R cells, DiscoveRx beta-arrestin luminescence, antagonist mode; active compounds read low. 360,000 compounds, 2.5% hits. max response, negative = inhibition, %; in the data active = max response below about -50%; inconclusive = no clear call, values can overlap the other calls
# Target sequence (P35462 whole entry, looked up): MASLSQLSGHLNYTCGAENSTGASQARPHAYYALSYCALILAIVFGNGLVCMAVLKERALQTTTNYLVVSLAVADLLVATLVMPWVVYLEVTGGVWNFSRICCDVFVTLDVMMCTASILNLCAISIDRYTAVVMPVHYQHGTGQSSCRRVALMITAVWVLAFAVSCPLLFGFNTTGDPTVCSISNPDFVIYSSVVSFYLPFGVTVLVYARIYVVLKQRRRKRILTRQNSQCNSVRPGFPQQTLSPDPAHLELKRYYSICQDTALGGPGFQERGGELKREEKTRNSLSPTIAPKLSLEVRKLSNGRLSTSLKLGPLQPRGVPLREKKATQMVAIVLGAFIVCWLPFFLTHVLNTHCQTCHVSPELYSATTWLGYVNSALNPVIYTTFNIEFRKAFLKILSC
#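 Cells plated overnight at 1500 cells/well, then exposed to library compounds with dopamine controls for 90 minutes at 37 degrees C. DiscoveRx reagent added for 30–60 minutes at room temperature; luminescence read, quantitative HTS format.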
# DRD3 agonist: activates the human D3 dopamine receptor | D3R DiscoveRx beta-arrestin cells, luminescence, 90 min | max activation, % | 410,000 compounds, 0.58% hits | P35462; in the data active = max activation above about 30%
#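 Agonist-mode cell screen: cells plated at 1500/well and incubated overnight at 37 °C, then exposed to library compounds for 90 min at 37 °C. Detection reagent was added for 30–60 min at room temperature, and luminescence was read.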
# S2 tox: cell viability loss in ATXN counter-screen; S2 cells (HEK-293 line with an ATXN2-luciferase reporter) viability, CellTiter-Fluor protease fluorescence, 24 h; Potency, µM (top dose mostly 56.7 µM), hits mostly cytotoxic; 400,000 compounds, 0.49% hits; AID 651635; note: nearly all actives have a fitted effect of over 40% in size
# Numbers stand for hits; – = inactive; ? = inconclusive; · = no result shown; ! = repeats disagree. Unless noted, calls come from the whole dose curve; as a rule, active = well fitted curve in the direction sought with a large enough effect; inconclusive = small, poorly fitted or top-dose-only effect, or another doubt; inactive = no such curve, though single readings can be large; an effect the other way counts as inactive or inconclusive.
SMILES,ATXN2 expr inh,HepG2 tox,TGFb inhibitor,D3 antag,DRD3 agonist,S2 tox
CCC(=O)Oc1ccc2c(c1)CC[C@@H]1[C@@H]2CC[C@]2(C)[C@@H](OC(=O)CC)CC[C@@H]12,·,·,·,·,–,–
CSCCC1(C(=O)O)NC(c2ccccc2O)C2C(=O)N(C(C)C)C(=O)C21 (centres undefined),–,–,–,–,–,–
CCOC(=O)C1CCN(c2ncnc3cc(OC)c(OC)cc23)CC1,–,–,–,–,–,–
c1csc(-c2nc3c4ccccc4c4ccccc4c3[nH]2)c1,–,–,?,–,–,–
COc1ccc(CN2C(=O)C(CC(C)C)Nc3ncnc(N4CCN(c5ccccn5)CC4)c32)cc1 (centres undefined),–,–,?,–,–,?
Cc1ccc(-c2cn(-c3cccc(Cl)c3)c(S(=O)(=O)CC(=O)Nc3ccccc3F)n2)cc1,–,–,?,·,–,–
Cc1ccc(Nc2c(-c3ccccn3)nc3ccc(C)cn23)cc1,·,–,?,-78,–,?
O=C(C1CC(=O)N(c2ccccc2)C1)N1CCN(c2ccc(F)cc2)CC1 (centres undefined),–,–,–,-69,–,–
CCN(CC)CCNC(=O)c1ccc2c(c1)sc1nc(-c3ccc(F)cc3)cn12,·,16µM,11µM,·,–,·
NC(=O)C1c2ccccc2CCc2ccccc21,·,·,·,·,–,·
O=C(N/N=C/c1cccc([N+](=O)[O-])c1O)C(O)(c1ccccc1)c1ccccc1,·,–,–,-71.3,–,–
O=C(Cc1ccc(OCCCCc2ccccc2)cc1)NO,·,–,–,·,·,·
COc1ccc(S(=O)(=O)N(C)CC(=O)NCc2ccc3c(c2)OCO3)cc1,–,–,–,–,–,–
COc1cc(CN2CCN(C(c3ccccc3)c3ccccc3)CC2)cc(OC)c1OC,·,–,?,-85,–,?
O=C(Cc1cccs1)NC(c1ccccc1)c1ccccc1,–,–,–,–,–,–
CCn1c(Cc2ccccc2)nnc1SCC(=O)Nc1ccc2c(c1)OCCO2,–,–,–,–,35,–
Cc1ccc(N(CC(O)CN2CCCCC2)S(=O)(=O)c2ccccc2[N+](=O)[O-])cc1 (centres undefined),–,–,–,-50.5,–,–
COC(=O)CN1C(=O)C(C)(C)Oc2ccc(C(=O)NC3CCCC3)cc21,–,–,–,–,–,–
O=C(Nc1ccc(Br)cc1)/C(=C/c1cccc([N+](=O)[O-])c1)NC(=O)C1CCCCC1,–,–,–,-63,–,–
CS(=O)(=O)c1ccc(C(=O)OCC(=O)N2CCN(CCC3CCCCC3)CC2)cc1[N+](=O)[O-],3.5µM,3.2µM,4µM,·,·,?
O=C(COC(=O)Cc1n[nH]c(=O)c2ccccc12)NNC(=O)c1ccc(Br)cc1,–,–,–,?,–,–
CC(=O)N1c2ccc(S(=O)(=O)N3CCC(C(=O)NC4CCC(C)CC4)CC3)cc2CC1C (centres undefined),–,–,–,–,30,–
CCCC(=O)N1CCN(c2ccc(NC(=O)c3cc4ccccc4o3)cc2Cl)CC1,14µM,–,–,–,35,18µM
CCCCn1c(-c2ccccc2C)nc2cc3[nH]c(=O)c(C(C)C)nc3cc21,–,–,?,-64,–,?
O=C(OCc1nc2ccccc2[n+]([O-])c1C(=O)c1ccccc1)c1cccnc1,–,–,–,-54.7,–,?
SMILES,ATXN2 expr inh,HepG2 tox,TGFb inhibitor,D3 antag,DRD3 agonist,S2 tox
CCCc1cc(=O)[nH]c(SCc2nc(-c3ccc(OCC)cc3)no2)n1,·,–,–,·,–,·
COc1ccc(C)cc1NC(=O)CN1CCN(C/C=C/c2ccccc2)CC1,–,–,–,-70,–,–
O=C1N[C@@H](Cc2c[nH]c3ccccc23)COC(=O)[C@H](Cc2ccc(F)cc2)C/C=C\C[C@H]1CC(=O)N(CCO)Cc1ccccc1,?,–,?,–,–,?
O=c1oc2ccc3ccccc3c2cc1-c1nnc(Nc2ccc(F)cc2)s1,·,–,–,·,–,·
O=C(O)c1ccc(N/N=C/c2cn(Cc3ccc(F)cc3)c3ccccc23)cc1,–,–,?,?,–,–
COC(=O)C[C@H]1C=C[C@H](NC(=O)Cc2ccccc2)[C@@H](CO)O1,·,·,·,–,–,·
Cc1ccc(C(=O)Nc2ccc(C(F)(F)F)n(C)c2=O)cc1,–,–,?,–,–,–
COc1ccccc1Cc1nc2ccccc2nc1SCC(=O)Nc1ccccc1C(F)(F)F,·,–,–,·,–,·
COc1ccc(CN([C@H](C)CO)S(=O)(=O)N(Cc2ccccc2)[C@H](CO)C(C)C)cc1,–,–,–,–,–,?
O=C(NCc1ccc(F)cc1)c1ccc2c(c1)nnn2C1CCCC1,–,–,?,·,–,–
CC1=C(C(=O)OCc2ccc3nsnc3c2)N2C(=O)[C@@H](NC(=O)OCc3ccc4nsnc4c3)[C@H]2SC1,·,–,?,·,·,·
